Assay outcomes (PubChem)
An excerpt weighted towards active compounds, which were near 5.5% of everything screened.
VP16 counter: counter-screen for ROR gamma inhibitors: Gal4-VP16 reporter; Drosophila S2 Gal4-VP16 UAS-luciferase, luminescence, 20 h; Potency, µM (series often up to 53.6 µM), without a hit: at the highest dose activity, negative = inhibition, most hits filed as inhibitors; actives 3.5% (n = 310,000); AID 2546;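 note: Gal4-VP16 expression switched on by copper sulfate through the metallothionein promoter; % is set by controls: 0 for no effect and ±100 for the full control effect; nearly all actives have a fitted effect of over 50% in size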
uPA generation: inhibitors of cell surface uPA generation. cell surface uPA generation assay, qHTS. Potency, µM (doses to about 38.3 µM), inactives show at the top dose activity change, negative = inhibition, most hits filed as inhibitors. actives 0.31% (n = 330,000); active = well fitted inhibition curve with a large enough effect; inconclusive = small, poorly fitted or top-dose-only effect; inactive = no such curve, though single readings can be large or run the other way; tested in mouse RAW 264.7 cells; note: % is set by controls: 0 for no effect and ±100 for the full control effect; nearly all actives have a fitted effect of over 55% in size
RORg inh: inhibitors of mouse ROR gamma transcriptional activity. P51450. Drosophila S2 Gal4-RORgamma UAS-luciferase reporter, 20 h. Potency, µM (top dose mostly 53.6 µM), inactives show at the highest dose activity change, negative = inhibition, hits mostly inhibitors. actives 5.4% (n = 310,000); note: % is set by controls: 0 for no effect and ±100 for the full control effect; nearly all actives have a fitted effect of over 60% in size
Target sequence (P51450 whole entry, looked up, the tested form may be a part): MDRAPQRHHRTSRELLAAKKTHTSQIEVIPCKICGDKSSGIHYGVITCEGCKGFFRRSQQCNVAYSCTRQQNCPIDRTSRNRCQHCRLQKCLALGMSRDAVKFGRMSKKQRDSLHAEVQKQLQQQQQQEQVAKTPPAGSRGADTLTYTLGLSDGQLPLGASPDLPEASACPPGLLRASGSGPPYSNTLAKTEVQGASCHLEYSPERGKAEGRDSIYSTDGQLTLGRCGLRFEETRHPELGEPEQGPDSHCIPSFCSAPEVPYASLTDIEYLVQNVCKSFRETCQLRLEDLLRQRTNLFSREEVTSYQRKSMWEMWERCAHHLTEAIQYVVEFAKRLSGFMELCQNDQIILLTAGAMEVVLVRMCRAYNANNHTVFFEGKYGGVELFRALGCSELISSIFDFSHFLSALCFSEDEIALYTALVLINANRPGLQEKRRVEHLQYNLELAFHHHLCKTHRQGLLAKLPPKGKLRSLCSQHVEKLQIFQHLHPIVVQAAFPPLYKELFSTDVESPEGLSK
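Read-out: Photinus luciferase luminescence; inhibitors lower reporter signal. Insect Schneider cells with Gal4-ROR gamma fusion under metallothionein promoter, UAS reporter; 700 uM final copper sulfate induction, 20 hr, ambient temperature.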
Chronic BCR inh: inhibitors of chronic active B-cell receptor signaling | ABC-DLBCL IkBa-CBG/CBR reporter, luminescence ratio, 4 h | actives 0.05% (n = 340,000) | Potency, µM (top dose mostly 46.1 µM), for inactives: top-dose activity change, negative = inhibition, most hits filed as inhibitors; active = well fitted inhibition curve with a large enough effect in the signal ratio, with a control signal flat, not every such curve was filed as active; inconclusive = small, poorly fitted or top-dose-only effect, or effect the other way, or a change in a side signal; the % refers to the signal ratio;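 note: plate controls were basal doxycycline-induced cells for no effect and cells given 10 µM MG132 for full effect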
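Concentration-response series (up to 46 uM) were applied to TMD8 dual-reporter cells for 4 h at 37C with doxycycline. Green/red ratio, after filter-overlap correction, defined %Activity; red signal alone was normalised to basal cells and zero luminescence.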
Mito fusion act: blocks mitochondrial division or promotes mitochondrial fusion; S. cerevisiae fusion-defective mutant growth rescue, CellTiterGlo 48 h; Potency, µM (series often up to 46.1 µM), inactives show top-dose growth rescue (activation), most hits filed as activators; actives 0.23% (n = 320,000); note: % of control where 0% means no effect; nearly all actives have a fitted effect of over 45% in size
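Yeast fusion mutant, YPEG (non-fermentable carbon), compound, 48 h at 37C non-permissive; CellTiterGlo added, 10 min RT, luminescence read. Rescued growth = division inhibition.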
a7 integrin act: activators of alpha7 integrin expression for muscular dystrophy | alpha7betagal myoblasts, beta-gal FDG fluorescence, 48 h | Potency, µM (titrated, usually from 38.3 µM), inactives show at the highest dose activation, hits mostly activators | AID 624291 | actives 0.064% (n = 350,000);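 note: 100% = response of the positive control SU9516; nearly all actives have a fitted effect of over 60% in size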
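alpha7betagal+/- myoblasts (passage 13, 250/well) treated 48 h at 37C with compounds at 1:260 dilution of DMSO stock. Lysed, then beta-galactosidase activity read as FDG fluorescence (ex 480/em 540) after 30 min, with pre-read for autofluorescence.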
Numbers without * were called inactive; ? = inconclusive; / = no result given; [ ] = another dose, or the depositor's remark. Unless noted, calls come from the whole dose curve; as a rule, active = well fitted curve in the direction sought with a large enough effect; inconclusive = small, poorly fitted or top-dose-only effect, or another doubt; inactive = no such curve, though single readings can be large; an effect the other way counts as inactive or inconclusive. Potency is the fitted concentration of half-maximal effect.

SMILES | VP16 counter | uPA generation | RORg inh | Chronic BCR inh | Mito fusion act | a7 integrin act
CC1CCCN(C(=S)NCCc2ccccc2)C1 (stereo unspecified) | -0.5% | 2.8% | ? | 1.9% | -1.5% | -10.9%
Cc1cc(C)c(S(=O)(=O)/N=C2\C=C(Nc3ccc(C(=O)O)cc3)C(=O)c3ccccc32)c(C)c1 | 10µM* | -4.6% | ? | ? | -25.7% | -76.9%
COc1ccccc1-c1ccc2ncnc(N3CCNCC3)c2c1 | 13.8% | / | 35.5% | / | / | /
CCOC(=O)CNC(=O)O[C@@H]1C(=O)c2cc(Br)ccc2O[C@H]1c1cccc(OC)c1 | -21.1% | / | -8.2% | / | / | /
O=C(N/N=C/c1ccncc1)c1ccncc1 | / | 3.9% | / | / | / | 20.2%
COc1ccc2oc(C(=O)OCC(=O)N(Cc3ccccc3)C(C)(C)C)c(C)c2c1 | 0.7% | 3.4% | -2.9% | 6.5% | -2.1% | 3.0%
CCOc1cc(/C=C(\C#N)C(N)=O)cc(CSc2ccccc2)c1O | -7.4% | / | ? | / | / | /
Cc1ccc(C(=O)Nc2nnc(NC(=S)Nc3ccccc3)s2)cc1 | 1.12µM* | -4.9% | 0.282µM* | -26.4% | -11.7% | -15.5%
Cc1cccc(NC(=O)c2nc[nH]c2C(=O)Nc2cccc(C)c2)c1 | 2.82µM* | -2.9% | 1.41µM* | 17.6% | -1.6% | -17.9%
Nc1nonc1N/N=C\c1ccccc1 | -2.0% | 13.0% | 14.2% | -20.0% | -7.8% | 9.0%
CC(SC1=NCCS1)C(=O)Nc1nnc(-c2ccc(F)cc2)s1 (stereo unspecified) | ? | -8.7% | 7.94µM* | -29.0% | 16.0% | 20.4%
S=C(NCc1ccc(Cl)cc1)Nc1ccncc1 | 7.08µM* | ? | ? | -5.6% | -3.4% | -33.0%
CC(C)(C)NNC(=S)Nc1ccc(S(=O)(=O)N2CCOCC2)cc1 | ? | -1.2% | 5.62µM* | 1.1% | -3.1% | -22.5%
O=C(O)c1cc(N(Cc2ccccc2O)Cc2ccccc2O)ccc1O | -1.6% | / | -20.6% | / | / | /
CCOC(=O)c1cc(-c2ccc(OC)cc2)n(CCC(=O)NC2CCC(C)CC2)c1C (stereo unspecified) | / | / | / | 10.9% | / | /
CC(Sc1nc2ccccc2c(=O)n1C)C(=O)Nc1ccc2c(c1)OCCO2 (stereo unspecified) | / | ? | / | ? | -0.3% | -36.8%
CCCN1CNC(=S)N(Cc2ccccc2)C1 | 7.08µM* | 25.7% | 5.62µM* | 3.4% | -10.1% | 3.0%
CCC(=O)Nc1nnc(-c2ccccn2)o1 | -0.4% | -1.4% | ? | 1.3% | -2.9% | 1.6%
CN1/C(=C/C(=S)NC(=O)C2(C)CC2(Cl)Cl)C(C)(C)c2ccccc21 (stereo unspecified) | ? | -4.4% | 4.47µM* | ? | 7.6% | -42.0%
COc1ccc(NC(=O)Nc2nnc(SCC(=O)Nc3cccc(C)c3C)s2)cc1 | / | / | / | -3.9% | / | /
CC(=O)N(C)c1ccc(N=Nc2c(C)[nH]n(C(N)=S)c2=O)cc1 | 3.16µM* | -17.0% | 0.355µM* | 3.0% | -5.4% | ?
Cc1cc(C(=O)N/N=C/c2cc(Br)c(Br)o2)n[nH]1 | ? | -4.8% | 7.3% | ? | 11.2% | ?
O=C(O)c1ccc(NC(=O)c2ccccc2NC(=O)c2ccccc2Cl)cc1 | 3.2% | 1.6% | 28.8% | 13.7% | 3.7% | 12.5%
O/N=C(\c1ccc(Cl)cc1Cl)c1ncc(C(F)(F)F)cc1Cl | 25.1µM* | 18.5% | 11.2µM* | ? | 7.7% | 11.9%
COc1ccccc1NC(=O)C(C)Sc1nc2ccccc2c(=O)n1CC1CCCO1 (stereo unspecified) | / | -1.6% | / | 3.3% | ? | -24.4%
SMILES | VP16 counter | uPA generation | RORg inh | Chronic BCR inh | Mito fusion act | a7 integrin act
Cc1ccc(C(C)C)c(OCC(=O)NNC(=O)Nc2ccccc2)c1 | / | 3.4% | / | / | / | 24.8%
O=C(N/N=C\c1cccc(OC(=O)c2ccco2)c1)c1ccc2c(c1)OCO2 | 6.31µM* | -8.9% | 14.1µM* | ? | 2.6% | 5.2%
O=C(CCC(=O)Nc1ccc(Cl)cc1Cl)N/N=C/c1ccc([N+](=O)[O-])o1 | 15.8µM* | -12.6% | ? | 1.5% | -4.6% | -55.7%
O=C(c1cc(F)c(F)cc1Cl)N1CCN(c2ccc([N+](=O)[O-])c3ncccc23)CC1 | -23.9% | -7.7% | ? | -0.3% | -0.1% | 2.4%
O=C(Nc1ccc(F)cc1)c1nc[nH]c1C(=O)Nc1ccc([N+](=O)[O-])cc1 | 7.08µM* | 1.8% | 5.01µM* | 0.1% | -5.5% | -19.2%
COc1cc(CN(C)c2ncnc3sccc23)ccc1OC(F)F | ? | / | -3.1% | -7.7% | 1.1% | ?
COC(=O)CN1C(=O)S/C(=C/c2ccc(N3CCCCC3)o2)C1=O | 5.01µM* | -9.5% | ? | 3.2% | -4.4% | -69.0%
Cc1ccc(NC(=O)C2=C(O)c3sccc3N(C)S2(=O)=O)cc1 | -7.7% | -1.7% | 29.4% | ? | 0.7% | 8.4%
CCOc1ccc(OCc2ccc(C(=O)N3CCCC3)o2)cc1 | -29.5% | -12.4% | 2.51µM* | ? | 3.2% | -47.9%
O=C1c2ccccc2C(=O)c2c1ncn2-c1ccccc1 | ? | -0.1% | 11.2µM* | -2.4% | 2.1% | 0.0%
COc1ccc(-c2nnc(NC(=O)c3ccc(S(=O)(=O)N(C)CC4CCCO4)cc3)o2)c(OC)c1 (stereo unspecified) | 1µM* | -5.3% | 0.708µM* | -5.6% | 3.3% | 10.6%
NS(=O)(=O)c1ccc(NC(=S)NC(=O)C2CCCCC2)cc1 | 5.9% | 4.3% | 0.1% | ? | 12.0% | 1.3%
[O-][N+](=Nc1ccccc1)c1ccccc1 | 12.8% | / | 32.9% | / | / | /
ClC(Cl)(c1nnnn1-c1ccccc1)c1nnnn1-c1ccccc1 | 5.01µM* | -10.4% | 10µM* | -0.2% | -24.1% | -56.5%
OC(C#Cc1ccccn1)c1cccs1 (stereo unspecified) | 4.47µM* | -7.4% | 10µM* | ? | -12.2% | -64.9%
CCOc1ccc(Sc2cc(C(=O)NC(C)CC)c3ccccc3n2)cc1 (stereo unspecified) | / | / | / | -1.1% | / | /
O=C(c1ccncc1)N1CCC2(CC1)CN(c1cccc(-c3ccccc3)c1)C2 | -16.1% | / | -17.5% | / | / | /
O=C(NCc1nnc(SCc2ccc(F)cc2)n1-c1ccccc1)C12CC3CC(CC(C3)C1)C2 | ? | -0.8% | -2.7% | ? | ? | 44.2%
CCCCOC(=O)c1ccc(NC(=S)NC(=O)c2c(Cl)cnn2C)cc1 | ? | 4.4% | 14.1µM* | ? | -2.8% | -5.1%
